Tau fibril ThT = inhibitors of human tau fibril formation, thioflavin T binding; P10636; recombinant tau K18 P301L, heparin-induced fibrillization, ThT fluorescence; Potency, µM (doses to about 57.4 µM), for inactives: at the highest dose activity, negative = inhibition, usual class: inhibitors; hit rate 2.1% among 270,000; AID 1460; further: potency means the concentration at half of the fitted maximal effect; nearly all actives have a fitted effect of over 55% in size
Target sequence (P10636 561-689 P618L limits assumed): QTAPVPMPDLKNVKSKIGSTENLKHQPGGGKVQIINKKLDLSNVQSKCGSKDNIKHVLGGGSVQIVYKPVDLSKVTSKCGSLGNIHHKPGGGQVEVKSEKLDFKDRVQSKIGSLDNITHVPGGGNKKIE
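Tau K18 P301L fragment (15 uM unlabeled plus 0.24 uM Alexa 594-labeled) in 100 mM sodium acetate pH 7 with compound, fibrillization induced by 20 uM heparin for 6 hr at 37 C. Thioflavin T (30 uM) added, fluorescence read after 1 hr (ex 450, em 510 nm).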
Sfp inh = Sfp phosphopantetheinyl transferase inhibition; Q9F4F7; Biochemical Sfp PPTase activity, qHTS; Potency, µM, for the others: largest response in the series, negative = inhibition, hits mostly inhibitors; hit rate 3.5% among 310,000; AID 1490;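 further: the enzyme is Sfp with the accession as filed and its product quenches rhodamine fluorescence; potency means the concentration at half of the fitted maximal effect; 0% = enzyme reaction without inhibitor and -100% = no enzyme wells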
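Reaction rates are the 30-min fluorescence difference (ex 525, em 598 nm) in wells containing 15 nM Sfp, 5 uM rhodamine-CoA and 12.5 uM BHQ-2-YbbR at pH 7.6 with 10 mM MgCl2.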
Tau fluor counter = counter-screen for tau fibril formation inhibitors; tau K18 P301L Alexa594 fluorescence, heparin fibrillization; Potency, µM (highest dose often 57.7 µM), for the others: at the top dose activity change, negative = decrease; hit rate 0.93% among 280,000; AID 1463; further: potency means the concentration at half of the fitted maximal effect; nearly all actives have a fitted effect of over 55% in size
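Human tau K18 P301L (15 uM unlabeled, 0.24 uM Alexa 594-labeled) in 100 mM sodium acetate pH 7 with 20 uM heparin, 6 hr at 37 C. ThT 30 uM added, 1 hr ambient; Alexa 594 FP and total fluorescence read at 555/632 nm.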
FBPA coupling cs = coupling enzyme interference in Giardia aldolase counter-screen. coupling enzyme system counterscreen, AmpLite Red fluorescence. AID 2472. hit rate 0.67% among 290,000. activity change, negative = inhibition, % at 58.2 µM, hits read low; in the data active means activity change below about -30%
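Compounds tested against the coupling enzymes alone at 57.5 uM final; readout was AmpLite Red fluorescence (525/598 nm) after 20 min at RT.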
KDM4E inh = JMJD2E (human) inhibition; B2RXH2; JMJD2E catalytic domain, FDH-coupled NADH fluorescence (FDH is formaldehyde dehydrogenase); Potency, µM (highest dose often 57.1 µM), for the others: at the highest dose activity change, negative = inhibition, actives largely listed as inhibitors; hit rate 1.6% among 230,000; AID 2147; active means well fitted inhibition curve with a large enough effect, not every such curve was filed as active; inconclusive means small, poorly fitted or top-dose-only effect, or another doubt; inactive means no such curve, though single readings can be large or run the other way;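 further: potency means the concentration at half of the fitted maximal effect; 0% = wells with enzyme and -100% = buffer wells without enzyme; nearly all actives have a fitted effect of over 50% in size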
Target sequence (B2RXH2 1-337 limits assumed): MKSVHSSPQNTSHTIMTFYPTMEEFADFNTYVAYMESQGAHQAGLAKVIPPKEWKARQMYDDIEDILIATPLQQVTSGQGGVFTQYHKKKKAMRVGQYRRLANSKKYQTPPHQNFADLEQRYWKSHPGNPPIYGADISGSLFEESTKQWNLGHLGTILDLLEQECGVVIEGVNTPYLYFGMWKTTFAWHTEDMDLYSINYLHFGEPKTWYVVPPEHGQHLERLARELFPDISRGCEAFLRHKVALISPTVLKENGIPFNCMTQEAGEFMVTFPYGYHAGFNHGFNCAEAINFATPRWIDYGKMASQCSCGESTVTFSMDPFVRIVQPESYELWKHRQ
Tau FP inhib = inhibitors of human tau fibril formation; K18 P301L tau heparin fibrillization, Alexa594 FP, 6 h; AID 1468; P10636; Potency, µM (top dose mostly 57.7 µM), for the others: at the highest dose activity, negative = inhibition, actives largely listed as inhibitors; hit rate 0.39% among 280,000; further: potency means the concentration at half of the fitted maximal effect; nearly all actives have a fitted effect of over 55% in size
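Human K18 P301L fragment (15 uM unlabeled plus 0.24 uM Alexa 594-labeled) in 100 mM sodium acetate pH 7 with compound, aggregation induced by 20 uM heparin for 6 hr at 37 C. ThT (30 uM) added for 1 hr, then Alexa 594 FP read.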
* hit, by the source's call; ? = inconclusive; nt = no result shown; ! = not active in a repeat; [ ] = another dose, or the depositor's remark. Only some compounds are listed: those with a hit (about 5.3% of all), similar ones and a draw of the others. Unless noted, the call rests on the fitted dose curve; in most records, active means well fitted curve in the direction sought with a large enough effect; inconclusive means small, poorly fitted or top-dose-only effect, or another doubt; inactive means no such curve, though single readings can be large; an effect the other way counts as inactive or inconclusive. Unless noted, on the % scale 0 is the no-effect control and ±100 the full control effect.

SMILES | Tau fibril ThT | Sfp inh | Tau fluor counter | FBPA coupling cs | KDM4E inh | Tau FP inhib
CC(=O)N1CCN(c2ccc(NC(=O)c3cccc(C)c3)cc2)CC1 | nt | 7% | nt | -2 | nt | nt
COC(=O)c1c(NC(=O)Cc2cccs2)sc2c1CCC(C)C2 (centres undefined) | ? | 20µM* | -22% | 2 | ? | ?
O=C(c1ccccc1)C1C(=O)c2ccccc2C1=O | ? | 21% | -19% | 2 | -9% | -4%
CCN(CC)CCCOC(=O)C1(c2ccccc2)CCCC1 | -6% | -18% | -4% | -10 | -4% | 6%
CN1CCN(NS(=O)(=O)c2ccc(Cl)s2)CC1 | 18µM* | -11% | -25% | 0 | -3% | ?
C=CCOc1ccccc1CNc1ccc2c(c1)OCCO2 | 18µM* | -20% | ? | -37* | ? | 0%
CCOc1ccccc1OCC(=O)Nc1cc2c(cc1C(=O)O)OCCCO2 | nt | 79µM* | nt | 11 | nt | nt
COc1ccc(OC)c2c(=O)cc(C(=O)O)[nH]c12 | nt | -24% | nt | -3 | -11% | nt
COc1ccc(CNc2ncnc3ccc(-c4c(C)noc4C)cc23)c(OC)c1 | nt | -5% | nt | 1 | nt | nt
CC(C)[C@H](NC(=O)[C@H](CCCCN)NC(=O)[C@@H](NC(=O)[C@@H]1CCCN1C(=O)[C@H](CCCN=C(N)N)NC(=O)[C@H](CCCN=C(N)N)NC(=O)[C@H](CCCCN)NC(=O)[C@H](CCCCN)NC(=O)CNC(=O)[C@@H](NC(=O)[C@@H]1CCCN1C(=O)[C@@H](N)CCCCN)C(C)C)C(C)C)C(=O)N[C@@H](Cc1ccc(O)cc1)C(=O)N1CCC[C@H]1C(=O)O | nt | 0% | nt | -3 | nt | nt
COc1ccc(/C=C/C(=O)O)cc1S(=O)(=O)NCc1ccco1 | -15% | -25% | -19% | 2 | -2% | -11%
COC(=O)c1ccc(Nc2ncnc3c2nc2n3CCCC2)cc1 | -12% | nt | 9% | nt | nt | 2%
C[C@@H]1C(=O)O[C@@H]1[C@@H](C)CO[Si](c1ccccc1)(c1ccccc1)C(C)(C)C | nt | 21% | nt | 1 | nt | nt
Cc1[nH]n(-c2ccccc2)c(=O)c1C(C[N+](=O)[O-])c1ccccc1Cl (centres undefined) | -22% | 2% | -16% | -8 | -28% | 6%
CCC(=O)Nc1ccc(Nc2ccccc2)cc1 | ? | 18% | -27% | -1 | 4% | 11%
COc1cc(N)c(Cc2nccc3cc(OC)c(OC)cc23)cc1OC | ? | -22% | -27% | -31* | -29% | -8%
CCNC(=S)/N=C(/Nc1ccc(OC)cc1)Nc1nc(C)cc(C)n1 | -12% | 3.2µM* | -25% | 1 | -1% | -7%
Cc1ccc(C)c(CN2C(=O)c3ccccc3S(=O)(=O)c3ccc(C(=O)N4CCOCC4)cc32)c1 | -12% | nt | -25% | nt | nt | 2%
CCNC(=O)c1c(NC(=O)c2nc(S(=O)(=O)CC)ncc2Cl)sc2c1CCCC2 | 6.3µM* | nt | -27% | nt | nt | -16%
CCC(Sc1nc(-c2ccccc2F)nc2c1Cc1c(CO)cnc(C)c1O2)C(=O)Nc1cc(C)ccc1C (centres undefined) | -1% | nt | 3% | nt | nt | -1%
CCOc1ccc(/C=N/Nc2nc(=O)[nH]nc2C)cc1OC | ? | 25µM* | -8% | -1 | -12% | 1%
O=C(Nc1ccc2oc(-c3cccnc3)nc2c1)c1ccc(Br)o1 | ? | 50µM* | -13% | -18 | ? | -6%
O=C1CC(Sc2nnnn2-c2ccccc2)C(=O)N1c1cccc(Cl)c1 (centres undefined) | ? | 13µM* | -26% | -2 | -3% | 2%
CN1CCCc2cc(C=O)ccc21 | ? | -13% | -11% | -4 | -4% | ?
N=c1n(CCN2CCOCC2)c2ccccc2n1CC(=O)c1ccc(Cl)c(Cl)c1 | -12% | -6% | -1% | -31* | 7% | 1%
SMILES | Tau fibril ThT | Sfp inh | Tau fluor counter | FBPA coupling cs | KDM4E inh | Tau FP inhib
COc1ccccc1CNC(=O)c1ccc(N2CCCC2)c(NC(=O)NCc2ccccc2)c1 | 6% | nt | -7% | nt | nt | 15%
Cc1ccc(CN(C)C(=O)c2ccc3c(c2)NC(=O)CS3)o1 | ? | 32µM* | -10% | 0 | -9% | -11%
CCCCCCCCCCCC1=C(O)C(=O)C=C(O)C1=O | 10µM* | -9% | 11µM*[quencher] | 15 | 20µM*! | 20µM*
COC(=O)NC(C(=O)OC)(C(=O)OC)c1ccccc1 | 7% | 0% | 4% | 5 | 3% | 11%
CCCN1C/C(=C/c2cccc([N+](=O)[O-])c2)C(=O)/C(=C/c2cccc([N+](=O)[O-])c2)C1 | ? | 12% | -20% | 2 | -1% | -5%
CCOc1ccc(CCNC(=O)c2ccc3c(c2)nc2n3CCOC2)cc1OCC | ? | nt | -10% | nt | nt | -12%
CC(C)(C)NC(=O)C(=O)NNC(=O)c1cccc([N+](=O)[O-])c1 | -3% | -13% | 6% | -9 | -2% | 7%
COC(=O)C(N)Cc1ccc(Cl)cc1 (centres undefined) | -2% | nt | -3% | nt | 10% | -2%
CCN(C(=O)C1CCC(CNS(=O)(=O)c2cccc3nsnc23)CC1)c1ccccc1 (centres undefined) | -7% | nt | -8% | nt | nt | -2%
CC(=O)N1CC=CC1(CC(C)C)C(=O)NCc1ccc(C)o1 (centres undefined) | ? | 45µM* | -8% | 5 | 2% | -20%
C/C=C\C=C/C(=O)Nc1cccc(C2=NOC3(C2)C[C@H](C(N)=O)N(C(=O)c2ccc(OC)cc2)C3)c1 (some centres undefined) | 0% | 13µM* | 19% | 2 | -16% | 0%
CCC1=NN2C(=N)/C(=C\c3ccc(OCc4cc(=O)n5nc(CC)sc5n4)c(OC)c3)C(=O)N=C2S1 | 11µM* | 9% | -22% | 2 | ? | -11%
O=C(CNc1cccc2ccccc12)c1ccc([N+](=O)[O-])cc1 | 14µM* | -28% | ? | -18 | ? | ?
CCCOC(=O)c1ccc(Oc2c(-c3ccc(OCC)cc3O)n[nH]c2C)cc1 | -13% | 37% | 7.9µM*[quencher] | -9 | 5% | ?
COC(=O)C1(C(=O)OC)Cc2conc2[C@H]1c1ccccc1 | ? | -4% | ? | 1 | -1% | ?
CCOC(=O)c1ccc(NC2SC(=O)N(Cc3cccc(C(=O)O)c3)C2=O)cc1 (centres undefined) | -12% | nt | -4% | nt | nt | 0%
COc1ccc(C(=O)Nc2ncc3c(n2)CC(c2ccco2)CC3=O)cc1 (centres undefined) | ? | 50µM* | -20% | 0 | -1% | -1%
